These results are taken from PMC5913336, “True equilibrium measurement of transcription factor-DNA binding affinities using automated polarization microscopy”.

Bounds are passed on as bounds.

The target in one assay is T1, Eip93f (Drosophila melanogaster, UniProt Q9VD60 752-830).
T1 sequence: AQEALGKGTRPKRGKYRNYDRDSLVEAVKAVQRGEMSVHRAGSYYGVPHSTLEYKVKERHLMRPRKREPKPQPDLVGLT
As to the kind of experiment: FP; 33 mM phosphate pH 7.0, 90 mM NaCl, 0.01% Tween 20, 0.1 mM DTT, 0.5% agarose; room temperature. The note with it: tags: N-GST (pGEX-6P-1, kept); dsDNA, one strand shown.
With CATAGCCGAAAATTG, the binding signal was 1.35 Kd / Kd of best base at the position. On to CTTAGCCGAAAATCG, for which the binding signal was 1.14 Kd / Kd of best base at the position. On the same count and under the same terms, under CATAGCAGAAAATCG stands 23.3 Kd / Kd of best base at the position; under CATGGCCGAAAATCG, 1.39 Kd / Kd of best base at the position. In the case of CACAGCCGAAAATCG, the binding signal was 1.26 Kd / Kd of best base at the position. Regarding CATAGCCCAAAATCG, the binding signal was 1.29 Kd / Kd of best base at the position.

In a further assay the target is T2, Br (Drosophila melanogaster, UniProt Q24206 697-775).
T2 sequence: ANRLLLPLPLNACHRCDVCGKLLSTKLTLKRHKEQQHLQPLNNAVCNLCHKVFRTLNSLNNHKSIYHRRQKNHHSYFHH
The assay is described as above. Particulars: tags: N-GST (pGEX-6P-1, kept); dsDNA, one strand shown.
On to GGAATTAGAATAC, for which the binding signal is 1.82 Kd / Kd of best base at the position. For GGAATTAGAAAAG, the binding signal was 1.23 Kd / Kd of best base at the position. Same read-out and setting: the result for GGAATTAAAAAAC reads > 1590 Kd / Kd of best base at the position; that for GGAATTAGTAAAC, 6.81 Kd / Kd of best base at the position; that for GGAATTGGAAAAC, 438 Kd / Kd of best base at the position. The same measure, in the same setting: the result for GGAATTAGATAAC reads 1.59 Kd / Kd of best base at the position; that for GGGATTAGAAAAC, 1.54 Kd / Kd of best base at the position; that for GTAATTAGAAAAC, 2.7 Kd / Kd of best base at the position. As for GGAATTAGAGAAC, the binding signal was 2.43 Kd / Kd of best base at the position.

Regarding GGTATTAGAAAAC, the binding signal is 2.13 Kd / Kd of best base at the position.

GGACTTAGAAAAC: the binding signal is 2.43 Kd / Kd of best base at the position.

For the sequence GGAATTAGAACAC, the binding signal is 1.98 Kd / Kd of best base at the position. As for GGAATTAGAAACC, the binding signal is 1.42 Kd / Kd of best base at the position. In the case of GGAAGTAGAAAAC, the binding signal was 40.3 Kd / Kd of best base at the position.

Consider GGAATTAGGAAAC, for which the binding signal was 2.63 Kd / Kd of best base at the position. Same read-out and setting: the result for GGAATTAGAAAGC reads 1.36 Kd / Kd of best base at the position; that for GGCATTAGAAAAC, 2.73 Kd / Kd of best base at the position; that for CGAATTAGAAAAC, 1.68 Kd / Kd of best base at the position. Same read-out and setting: under GGAGTTAGAAAAC stands 2.41 Kd / Kd of best base at the position; under GGAATTAGCAAAC, 6.43 Kd / Kd of best base at the position; under GGAATCAGAAAAC, > 1590 Kd / Kd of best base at the position. GGAATTAGACAAC: the binding signal was 3.07 Kd / Kd of best base at the position. With GGAATTTGAAAAC, the binding signal is 23.5 Kd / Kd of best base at the position. Same read-out and setting: under AGAATTAGAAAAC stands 1.96 Kd / Kd of best base at the position.

Turning to GGAACTAGAAAAC, the binding signal is 4.4 Kd / Kd of best base at the position.

For GGAATTAGAAATC, the binding signal is 1.02 Kd / Kd of best base at the position.

On to GGAATGAGAAAAC, for which the binding signal was > 1590 Kd / Kd of best base at the position.

For the sequence GGATTTAGAAAAC, the binding signal was 2.42 Kd / Kd of best base at the position. The same measure, in the same setting: under GGAATTAGAAGAC stands 1.24 Kd / Kd of best base at the position. For the sequence GGAATTCGAAAAC, the binding signal was > 1590 Kd / Kd of best base at the position.

For the sequence GGAAATAGAAAAC, the binding signal was 7.11 Kd / Kd of best base at the position. Take GGAATAAGAAAAC: the binding signal was > 1590 Kd / Kd of best base at the position. Take GAAATTAGAAAAC: the binding signal was 2.08 Kd / Kd of best base at the position.
